Only some compounds are listed: those with a hit (about 4% of all), similar ones and a draw of the others.
Beta cell apopt – beta cell apoptosis inhibition; actives 0.8% (n = 300,000); protection from apoptosis, % (no concentration beside the values); INS-1E cytokine-induced death, ATP luminescence, 48 h; percent of positive-control rescue, neutral wells zero;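 active means Every replicate reaches about 75%, or at least half do and their mean reaches it too, limit read from the data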;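 further: 0% = cytokine-treated negative control wells and 100% = positive control rescue; higher means more ATP so stronger rescue from cytokine killing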
Mdm2-MdmX inh – human Mdm2/MdmX binding inhibition. O15151+Q00987. SaOS-2 split-luciferase Mdm2/MdmX complementation, luminescence. inhibition, % at 8 µM. actives 3% (n = 330,000). AID 485346;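 active means inhibition of at least 50% at 8 µM in the primary screen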
697 NFkB inh – lowers PMA/ionomycin-induced NF-kB signal in 697 B cells; actives 0.33% (n = 330,000); 697 B-cell NF-kB luciferase reporter, 16 h; inhibition, % at 4 µM; in the data active means inhibition above about 35%
Jurkat NFkB inh – lowers PMA/ionomycin-induced NF-kB signal in Jurkat cells. PMA/ionomycin-induced NF-kB luciferase reporter, luminescence. inhibition, % at 4 µM. actives 0.53% (n = 330,000); in the data active means inhibition above about 50%
Gli-Sufu block – Gli-Sufu pathway antagonism; Sufu-KO-LIGHT fibroblasts, Gli luciferase reporter luminescence; inhibition, % at 5 µM; actives 0.74% (n = 340,000);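 active means inhibition above about 55%, limit read from the data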;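 further: 0% = DMSO-treated cells and 100% = wells with medium but no cells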
Starred values were filed as active, the others as inactive; x = no result given.

SMILES	Beta cell apopt	Mdm2-MdmX inh	697 NFkB inh	Jurkat NFkB inh	Gli-Sufu block
CNc1nc(N)c(C(=O)Nc2cc(C)on2)s1	-1	-17	-26	-17	x
Fc1ccc(NC(=S)Nc2ccc(Cl)cc2Cl)cc1	-3	10	-13	7	13
Cc1cc(C)nc(SCc2ccc(C(=O)N/N=C/c3ccc(C(=O)O)cc3)cc2)n1	-16	4	3	6	-11
CC(c1ccon1)N(C)Cc1cn(C)nc1-c1cccc(Cl)c1 (configuration not stated)	-4	14	6	-14	-4
C(=N\Nc1nc2ccccc2[nH]1)/c1c[nH]c2ccccc12	119*	-7	-59	-21	1
O=C(Cc1coc2cc(O)ccc12)N1CCN(S(=O)(=O)c2ccc(Br)cc2)CC1	x	x	x	x	1
COc1ccc(C(=O)NCc2nnc(SCC(=O)N3CCCc4ccccc43)o2)cc1OC	-3	22	11	4	-3
O=C(NCc1ccccc1)C1=C[C@H](c2csc3ccccc23)C[C@H](OCCCCO)O1	75*	44	4	1	7
CCN1/C(=C/c2ccc3cc(C)cc(C)c3[n+]2CC)Sc2cc(C)ccc21	x	x	x	x	90*
CC(NNC(=S)N1CCN(c2ccccn2)CC1)c1nccc2ccccc12 (configuration not stated)	x	x	x	x	93*
CCN(C(=O)c1ccc(NC(=O)Cc2ccccc2)cc1)c1ccccc1	-3	25	4	-7	-7
Oc1c(CN2CCOCC2)cc(COCc2ccccc2)c2cccnc12	98*	x	x	x	61*
O=C(O)c1ccccc1C(=O)c1ccc(F)c(F)c1	x	x	x	x	5
CCCCC(CC)CN1C(=O)/C(=C/c2ccncc2)SC1=S (configuration not stated)	88*	21	2	-2	6
CN(C)CCSc1nc2cc(S(=O)(=O)N3CCCCC3)ccc2o1	-7	-12	-1	15	2
Nc1[nH]nc2nc3ccccc3cc12	-5	-4	17	-5	-6
C=C(C(=O)c1ccccc1)C(C)C(=C)C(=O)c1ccccc1	117*	x	x	x	32
Cc1ccc(C(C)C)c(OCc2ccc(C(=O)N/N=C/c3ccc(O)cc3O)cc2)c1	116*	x	x	x	35
C#CCOCCOCCOCCNc1nc(N2CCN(C(=O)CCCCCCCCCCNC(=O)[C@H]([C@@H](C)CC)n3cc(CCCCN=C(N)N)nn3)CC2)nc(N2CCN(C(=O)CCCCCCCCCCNC(=O)[C@H](CCCCN)n3cc(C)nn3)CC2)n1	98*	18	-25	13	1
CCCCN(C)CCNC(=O)c1cc2c(-c3ccccc3F)nn(C)c2s1	97*	30	-16	-17	25
COC(=O)c1cc(=O)n(Cc2ccc(F)cc2)c(=Nc2ccccc2)s1	4	47	10	12	9
O=C([O-])c1cc(-c2ccccc2)cc(-c2ccccc2)[n+]1Cc1ccccc1	122*	17	-24	1	x
O=C(Cc1cccc2ccccc12)Nc1nc2ccccc2[nH]1	11	21	5	-7	9
Cc1cc(C)cc(SCc2noc(C(=O)NCC3CC3)c2C(=O)NCC2CC2)c1	1	5	11	8	9
CC(NC(=O)C1CCC(C(=O)NC(C)c2ccccc2)CC1)c1ccccc1 (configuration not stated)	238*	6	-12	19	45
SMILES	Beta cell apopt	Mdm2-MdmX inh	697 NFkB inh	Jurkat NFkB inh	Gli-Sufu block
C(/CCc1ccccc1)=N\Nc1nc2ccccc2[nH]1	88*	45	-12	-67	-6
c1nc(NCc2ccc3c(c2)OCO3)c2cc(-c3ccc4c(c3)OCCO4)ccc2n1	99*	27	-8	5	-26
COC(=O)c1ccc2c(=O)n(-c3ccccc3)c(SCN3C(=O)c4ccccc4C3=O)nc2c1	106*	4	-1	9	12
CCN(CC)S(=O)(=O)c1ccc(-c2nnc(SCC(=O)N3CCOCC3)o2)cc1	1	-16	-65	-15	3
COC(=O)c1cc2c(n1S(=O)(=O)c1ccc(C)cc1)C(=O)C(=O)c1[nH]cc(C(=O)OCc3ccccc3)c1-2	x	x	x	x	87*
Cn1nnnc1Sc1ncnc2scc(-c3ccccc3C(F)(F)F)c12	-5	39	-60	-27	28
COc1cccc(/C=N/NC(=O)c2ccc3nc[nH]c3c2)c1O	3	9	30	-2	-2
CN(C)c1ccc(C=c2c3ccccc3n3c2c2c([n+]3C)CCCC2)cc1	x	x	x	x	89*
CN1CCCc2cc3c(C(F)(F)F)cc(=O)oc3nc21	1	-6	9	4	96*
CC(=O)Nc1cccc2c1C(=O)N(c1ccccc1OC(C)=O)C2=O	-4	15	-8	0	2
N/C(=N\OC(=O)c1cc(Cl)ccc1Cl)c1ccncc1	-9	-72	-19	-30	-41
CNC(=O)c1sc(N2N=C3/C(=C/c4ccccc4)CCCC3C2c2ccccc2)nc1C (configuration not stated)	98*	34	6	-2	9
C#CCOCCOCCOCCNc1nc(N2CCN(C(=O)CCCCCCCCCCNC(=O)Cn3cc(CCCCCN)nn3)CC2)nc(N2CCN(C(=O)CCCCCCCCCCNC(=O)[C@H]([C@@H](C)CC)n3cc(CCCCN=C(N)N)nn3)CC2)n1	86*	10	-16	2	-22
CC1(C)CC(NC(=O)c2cccc([N+](=O)[O-])c2)CC(C)(C)N1	-1	33	5	-5	-7
Cc1csc(SCC(=O)Nc2ccccc2)n1	0	15	12	-2	-12
O=C(Nc1ccc(S(=O)(=O)N2CCOCC2)cc1)c1ccc([N+](=O)[O-])s1	90*	37	20	47	23
COC1=CC(=O)c2c(ccc3ncnc(N)c23)C1=O	x	x	x	x	56*
Cc1ccc(NC(=O)CSc2nc3ccccc3c(=O)[nH]2)cc1[N+](=O)[O-]	-8	14	-14	-8	2
COc1ccc(CNC(=O)CSc2cccc3cccnc23)cc1	x	15	-14	0	3
Cc1occc1C(=O)N/N=C/c1ccc2c(c1)OCO2	76*	-71	-129	-109	-60
CC(=O)Nc1ccc(C2=CC(=O)C[C@H](c3ccc4c(c3)OCO4)C2)cc1	91*	-4	-8	11	7
c1cncc(-c2nnc(-c3cccnc3)nn2)c1	108*	33	-13	-8	-2
O=C(NNc1c(Cl)cc(Cl)cc1Cl)c1cccc([N+](=O)[O-])c1	113*	-5	-5	-3	18
Cc1ccc(NC(=O)c2noc(C(C)C)c2[N+](=O)[O-])cc1	0	3	-1	-3	-5
CCOC(=O)C1CCN(C(=O)c2cccc(S(=O)(=O)N(C)C3CCCCC3)c2)CC1	x	-11	11	13	-4
Cc1cc(C)cc(-n2ccnc2SCC(=O)O)c1	6	12	-1	-9	2
NS(=O)(=O)c1ccc(NC(=S)N2CCN(c3ccc(Cl)c(Cl)c3)CC2)cc1	16	33	-29	28	59*
O=C(O)CCCC(=O)Nc1ccc(C(=O)NCc2cccnc2)cc1	101*	-44	22	0	0
COc1cccc(/C=N/NC(=O)CSc2cccc3cccnc23)c1	8	25	5	21	-3
CCN(CC)CCn1c2ccccc2c2cnc(N=CN(C)C)c(C#N)c21	5	-8	-24	-38	6

From PubChem
